From PubChem BioAssay AID1159580 (chemical genetic matrix, 2015)
Among all 5,500 compounds or so, about 2,000 (36%) were called active. About 18% were inconclusive and are not listed. No stated cut-off is given here; in the data, active means normalized growth mostly below about 0.91 (no sharp cut-off); inconclusive means no clear call, values can overlap the other calls; inactive means mostly above about 0.92. Some of the results follow.

Experiment: chemical genetic growth profiling, strain panel (AID 1159580);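 further: tested at 20 µM; growth read once vehicle control cultures reached saturation at 30 °C; 1 = growth at the plate median or of vehicle wells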
Conditions: growth OD

Measured: normalized growth

C[C@@H]1C(=O)O[C@H]2[C@H]1CC[C@@]1(C)C=CC(=O)[C@@]3(C)O[C@@]213
inactive: S. cerevisiae deletion strains, locus YKL009W, strain mrt4, stronger effect = lower value 1.03 | S. cerevisiae deletion strains, locus YKL068W, stronger effect = lower value 1.01 | S. cerevisiae deletion strains, locus YKL085W, strain MDH1 (second series), stronger effect = lower value 1.01 | S. cerevisiae deletion strains, locus YKL085W, strain MDH1, stronger effect = lower value 1.01 | S. cerevisiae deletion strains, locus YKL160W, strain elf1, stronger effect = lower value 0.963 | S. cerevisiae deletion strains, locus YKL190W, strain CNB1, stronger effect = lower value 1.01 | S. cerevisiae deletion strains, locus YKR001C, strain vps1, stronger effect = lower value 1 | S. cerevisiae deletion strains, locus YKR026C, strain gcn3, stronger effect = lower value 1.01 | S. cerevisiae deletion strains, locus YKR091W, strain srl3, stronger effect = lower value 1 | S. cerevisiae deletion strains, locus YLL001W, strain dnm1, stronger effect = lower value 1.02 | S. cerevisiae deletion strains, locus YLL026W, stronger effect = lower value 1.01 | S. cerevisiae deletion strains, locus YLL041C, strain sdh2, stronger effect = lower value 1.01 | S. cerevisiae deletion strains, locus YLR027C, strain aat2, stronger effect = lower value 1.02 | S. cerevisiae deletion strains, locus YLR039C, strain RIC1, stronger effect = lower value 0.994 | S. cerevisiae deletion strains, locus YLR058C, strain SHM2, stronger effect = lower value 1.01 | S. cerevisiae deletion strains, locus YLR102C, strain apc9, stronger effect = lower value 1.01 | S. cerevisiae deletion strains, locus YLR113W, strain HOG1, stronger effect = lower value 1.03 | S. cerevisiae deletion strains, locus YLR221C, strain rsa3, stronger effect = lower value 1.01 | S. cerevisiae deletion strains, locus YLR258W, strain gsy2, stronger effect = lower value 1.03 | S. cerevisiae deletion strains, locus YLR262C, strain YPT6 (second series), stronger effect = lower value 0.996 | S. cerevisiae deletion strains, locus YLR262C, strain YPT6, stronger effect = lower value 0.997 | S. cerevisiae deletion strains, locus YLR268W, strain sec22, stronger effect = lower value 1.04 | S. cerevisiae deletion strains, locus YLR320W, strain mms22, stronger effect = lower value 1.03 | S. cerevisiae deletion strains, locus YLR330W, strain CHS5, stronger effect = lower value 1.01 | S. cerevisiae deletion strains, locus YLR342W, strain FKS1 (second series), stronger effect = lower value 1.01 | S. cerevisiae deletion strains, locus YLR342W, strain FKS1, stronger effect = lower value 1.01 | S. cerevisiae deletion strains, locus YLR357W, strain rsc2, stronger effect = lower value 1.02 | S. cerevisiae deletion strains, locus YLR370C, strain arc18, stronger effect = lower value 1.02 | S. cerevisiae deletion strains, locus YLR371W, strain rom2, stronger effect = lower value 1.03 | S. cerevisiae deletion strains, locus YLR384C, strain iki3, stronger effect = lower value 1 | S. cerevisiae deletion strains, locus YLR418C, strain cdc73, stronger effect = lower value 1.05 | S. cerevisiae deletion strains, locus YML016C, strain PPZ1, stronger effect = lower value 1.01 | S. cerevisiae deletion strains, locus YML032C, strain rad52, stronger effect = lower value 1.01 | S. cerevisiae deletion strains, locus YML120C, strain ndi1, stronger effect = lower value 1.03 | S. cerevisiae deletion strains, locus YML124C, strain tub3, stronger effect = lower value 1.02 | S. cerevisiae deletion strains, locus YMR058W, strain fet3, stronger effect = lower value 1.03 | S. cerevisiae deletion strains, locus YMR078C, strain ctf18, stronger effect = lower value 1.02 | S. cerevisiae deletion strains, locus YMR125W, strain sto1, stronger effect = lower value 0.999 | S. cerevisiae deletion strains, locus YMR129W, stronger effect = lower value 1.03 | S. cerevisiae deletion strains, locus YMR205C, strain PFK2, stronger effect = lower value 1.02 | S. cerevisiae deletion strains, locus YMR223W, strain ubp8, stronger effect = lower value 1.01 | S. cerevisiae deletion strains, locus YMR231W, strain pep5, stronger effect = lower value 1.01 | S. cerevisiae deletion strains, locus YMR263W, strain SAP30, stronger effect = lower value 1.02 | S. cerevisiae deletion strains, locus YMR307W, strain GAS1, stronger effect = lower value 1 | S. cerevisiae deletion strains, locus YNL067W, strain RPL9B, stronger effect = lower value 1.02 | S. cerevisiae deletion strains, locus YNL071W, strain lat1, stronger effect = lower value 1 | S. cerevisiae deletion strains, locus YNL128W, strain TEP1, stronger effect = lower value 1.03 | S. cerevisiae deletion strains, locus YNL153C, strain GIM3, stronger effect = lower value 1.02 | S. cerevisiae deletion strains, locus YNL183C, strain NPR1, stronger effect = lower value 0.974 | S. cerevisiae deletion strains, locus YNL209W, strain ssb2, stronger effect = lower value 1.01 | S. cerevisiae deletion strains, locus YNL233W, strain BNI4, stronger effect = lower value 1.03 | S. cerevisiae deletion strains, locus YNL248C, strain rpa49, stronger effect = lower value 1.03 | S. cerevisiae deletion strains, locus YNL250W, strain rad50, stronger effect = lower value 1.03 | S. cerevisiae deletion strains, locus YNL271C, strain bni1, stronger effect = lower value 1.01 | S. cerevisiae deletion strains, locus YNL298W, strain CLA4, stronger effect = lower value 1.01 | S. cerevisiae deletion strains, locus YNL307C, strain MCK1, stronger effect = lower value 1.03 | S. cerevisiae deletion strains, locus YNL322C, strain KRE1 (second series), stronger effect = lower value 1 | S. cerevisiae deletion strains, locus YNL322C, strain KRE1, stronger effect = lower value 1.01 | S. cerevisiae deletion strains, locus YNR049C, strain mso1, stronger effect = lower value 1.04 | S. cerevisiae deletion strains, locus YNR052C, strain pop2, stronger effect = lower value 1.01 | S. cerevisiae deletion strains, locus YOL006C, strain TOP1, stronger effect = lower value 1.04 | S. cerevisiae deletion strains, locus YOL012C, strain htz1 0.788 | S. cerevisiae deletion strains, locus YOL147C, strain pex11, stronger effect = lower value 1.01 | S. cerevisiae deletion strains, locus YOR001W, strain rrp6, stronger effect = lower value 1.05 | S. cerevisiae deletion strains, locus YOR061W, strain CKA2, stronger effect = lower value 1.02 | S. cerevisiae deletion strains, locus YOR069W, strain VPS5, stronger effect = lower value 1.01 | S. cerevisiae deletion strains, locus YOR070C, strain gyp1, stronger effect = lower value 1.01 | S. cerevisiae deletion strains, locus YOR080W, strain dia2, stronger effect = lower value 1 | S. cerevisiae deletion strains, locus YOR083W, strain WHI5, stronger effect = lower value 1 | S. cerevisiae deletion strains, locus YOR106W, strain vam3, stronger effect = lower value 0.999 | S. cerevisiae deletion strains, locus YOR136W, strain idh2, stronger effect = lower value 1.02 | S. cerevisiae deletion strains, locus YOR144C, strain elg1, stronger effect = lower value 1.02 | S. cerevisiae deletion strains, locus YOR184W, strain ser1, stronger effect = lower value 1.03 | S. cerevisiae deletion strains, locus YOR231W, strain MKK1, stronger effect = lower value 1.04 | S. cerevisiae deletion strains, locus YOR265W, strain rbl2, stronger effect = lower value 1.03 | S. cerevisiae deletion strains, locus YOR270C, strain vph1, stronger effect = lower value 1.1 | S. cerevisiae deletion strains, locus YOR290C, strain snf2, stronger effect = lower value 1.02 | S. cerevisiae deletion strains, locus YOR316C, strain cot1, stronger effect = lower value 1.02 | S. cerevisiae deletion strains, locus YPL051W, strain arl3, stronger effect = lower value 1.02 | S. cerevisiae deletion strains, locus YPL055C, strain LGE1, stronger effect = lower value 1.06 | S. cerevisiae deletion strains, locus YPL078C, strain atp4, stronger effect = lower value 1.02 | S. cerevisiae deletion strains, locus YPL106C, strain sse1, stronger effect = lower value 1.01 | S. cerevisiae deletion strains, locus YPL240C, strain hsp82, stronger effect = lower value 1.01 | S. cerevisiae deletion strains, locus YPL241C, strain CIN2, stronger effect = lower value 1 | S. cerevisiae deletion strains, locus YPL256C, strain CLN2, stronger effect = lower value 1.03 | S. cerevisiae deletion strains, locus YPR119W, strain clb2, stronger effect = lower value 1.01 | S. cerevisiae deletion strains, locus YPR141C, strain kar3, stronger effect = lower value 1.02 | S. cerevisiae deletion strains, locus YPR163C, strain tif3, stronger effect = lower value 1.02 | S. cerevisiae deletion strains, locus YPR167C, strain met16, stronger effect = lower value 1.02 | S. cerevisiae deletion strains, strain wtn01, stronger effect = lower value 1.03 | S. cerevisiae strains, strain wild type, stronger effect = lower value 1.02
